We go through 37 compounds from PubChem BioAssay (EPA / NIEHS).

Values joined by “and” are separate entries in the source; they are usually repeats but may differ in a detail not shown here. Equal entries are not always repeated. Where a structure was tested more than once in an assay, its records may differ in their call. Active and inactive are the calls of the source. The calls were made as follows: active = hit-call score of the fitted dose curve at least 0.9, where 1 is the maximum; inactive = score below 0.9.

Read-out in this experiment: Urokinase-type plasminogen activator receptor (uPAR), PLAUR (gene 5329)
In words: BSK_BE3C_uPAR: BioMAP Diversity Plus: BE3C Assay for Urokinase-type plasminogen activator receptor (uPAR) Biomarker Activity (AID 2283039).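 As to outcome: cells exposed to compound for one day before measurement.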 Particulars: primary human bronchial epithelial cells; actives raise or lower the signal. Here is the method: BSK_BE3C is a cell-based, multiplexed-readout assay that uses bronchial epithelial cell, a human lung primary cell, with measurements taken at 24 hours after chemical dosing in a 96-well plate.BSK_BE3CAR is an assay component measured in the BSK_BE3C assay. It measures uPAR antibody related to regulation of gene expression using ELISA technology.Data from the assay component BSK_BE3CAR was analyzed into 1 assay endpoint. This assay endpoint, BSK_BE3CAR, was analyzed with bidirectional fitting relative to DMSO as the negative control and baseline of activity. Using a type of binding reporter, gain or loss-of-signal activity can be used to understand changes in the signaling as they relate to the gene PLAUR. Furthermore, this assay endpoint can be referred to as a primary readout, because this assay has produced multiple assay endpoints where this one serves a signaling function. To generalize the intended target to other relatable targets, this assay endpoint is annotated to the cytokine intended target family, where the subfamily is plasmogen activator.
The levels of cell surface (or secreted, indicated by the prefix "s") biomarker endpoints were measured by ELISA. Overt cytotoxicity to cells in confluent adherent cultures (all systems other than the BT system) was assessed by measuring total protein levels using sulforhodamine B (SRB) staining in parallel cultures at the time of biomarker measurements, indicated as SRB endpoints. For proliferation assays for adherent cell types, individual cell types are cultured at sub-confluence and relative cell numbers quantified by SRB staining at time points optimized for each system (48 h: 3C and CASM3C systems; 72 h: BT and HDF3CGF systems; 96 h: SAg system). SRB was performed by staining cells with 0.1% SRB after fixation with 10% TCA and reading wells at 560 nm.Viability and proliferation of PBMC (T cells) was quantified by Alamar Blue reduction for the SAg and BT systems. For PBMC viability (referred to as PBMC Cytotoxicity within the assay endpoint names), cells were plated (75,000/well in a 96-well plate) and then chemical samples added for 1 h before addition of activators, SEB and TSST-1 (20 ng/mL final concentration each). Cells were incubated for 90 h. Then, Alamar Blue (20 uL/well) (Invitrogen, Cat DAL1100) was added for 6 h, and the plates were read with a fluorescence microplate reader at 546/580 nm (excitation/emission). For PBMC proliferation, cells were plated and activated as above but incubated for only 16 h prior to addition of Alamar Blue. Plates were read after 6 h.
Consider `O[Si](c1ccccc1)(c1ccccc1)c1ccccc1`, for which the result was inactive.
Usually AC50 stands for the concentration giving half of the maximal activity seen. `CCCCC(CC)COP(=O)(O)OCC(CC)CCCC` (stereo not given): the AC50 is 5.24 µM (active) and the outcome was inactive.
In the case of `CCCCCCC(C)OC(=O)CCCCC(=O)OC(C)CCCCCC` (stereo not given), the outcome was inactive.
With `C=C(C)C(=O)OCC(F)(F)C(F)(F)C(F)(F)C(F)(F)C(F)(F)C(F)(F)C(F)(F)F`, the outcome was inactive.
On to `C=C(C)C(=O)OCCC(F)(F)C(F)(F)C(F)(F)C(F)(F)C(F)(C(F)(F)F)C(F)(F)F`, for which the outcome was inactive.
As to `O=S(=O)(OCC(F)F)C(F)(F)F`, the result was inactive.
Take `CCCCCCOC(=O)c1ccccc1O`: the outcome was inactive.
On the same count and under the same terms, next, `N=C(N)C(F)(F)C(F)(F)C(F)(F)C(F)(F)C(F)(F)C(F)(F)C(F)(F)F`: “inactive”; `C=C(C)C(=O)OCC(F)(F)C(F)(F)C(F)(F)F`: “inactive”; `FC(F)(F)C(F)(F)C(F)(F)C(F)(F)C(F)(F)C(F)(F)C(F)(F)C(F)(F)F`: “inactive”.
Regarding `FC(F)(F)C(F)(F)C(F)(F)CI`, the outcome was inactive.
For the compound `CCCCNc1ccccc1`, the result was inactive.
For the compound `FC(F)(Br)C(F)(F)C(F)(F)C(F)(F)C(F)(F)C(F)(F)Br`, the result was inactive.
As to `OCC(F)(F)C(F)(F)C(F)(F)C(F)F`, the result was inactive.
Still for that read-out and setting: next, `CCCCOCCOCCOC(=O)CCCCC(=O)OCCOCCOCCCC`: “inactive”.
As for `FC(F)(F)C(F)(F)C(F)(F)C(F)(F)C(F)(F)C(F)(F)C(F)(F)I`, the outcome was inactive.
For the compound `OCCCC(F)(F)C(F)(F)C(F)(F)F`, the outcome was inactive.
Turning to `CCN(CC)c1ccc2c(C)cc(=O)oc2c1`, the outcome was inactive.
Take `CCO[Si](CCC(F)(F)C(F)(F)C(F)(F)C(F)(F)C(F)(F)C(F)(F)F)(OCC)OCC`: the result was inactive.
Consider `NC(=O)C(F)(F)C(F)(F)C(F)(F)C(F)(F)F`, for which the outcome was inactive.
Same read-out and setting: next, `O=C(O)C(F)(F)C(F)(F)F`: “inactive”.
For `C=CC/C=C/C/C=C/C/C=C/C`, the outcome was inactive.
For the compound `C=CC(=O)OCC(F)(F)C(F)(F)C(F)(F)C(F)(F)COC(=O)C=C`, the outcome was inactive and the AC50 was 21.5 µM (active).
For `FC(F)(F)C(F)(F)C(F)(F)C(F)(F)C(F)(F)C(F)(F)CCS`, the result was inactive.
Consider `O=C(O)C(F)(F)C(F)(F)C(F)(F)C(F)(F)C(F)(F)C(F)(F)C(F)(F)C(F)(F)C(F)(F)C(F)(F)C(F)(F)C(F)(F)C(F)(F)F`, for which the result was inactive.
Turning to `OCC(F)(F)C(F)(F)C(F)(F)F`, the result was inactive.
Regarding `CO[Si](OC)(c1ccccc1)c1ccccc1`, the result was inactive.
Still for that read-out and setting: next, `Cc1ccc(S(=O)(=O)OCC(F)(F)C(F)(F)C(F)(F)C(F)(F)C(F)(F)C(F)F)cc1`: “inactive”; `CCCCCCCOC(=O)c1ccccc1C(=O)OCCCCCCC`: “inactive”.
Same read-out and setting: next, `FC(F)(F)C(F)(F)C(F)(F)N(C(F)(F)C(F)(F)C(F)(F)F)C(F)(F)C(F)(F)C(F)(F)F`: “inactive”; `CC(C)(C)C(=O)CC(=O)C(F)(F)C(F)(F)C(F)(F)F`: “inactive”.
For the compound `O=C(O)C(F)(F)C(F)(F)C(F)F`, the outcome was inactive.
In the case of `O=C(O)C(F)(F)C(F)(F)C(F)(F)C(F)(F)C(F)(F)C(F)(F)C(F)(F)C(F)(F)Cl`, the half-maximal activity concentration (AC50) is 48.6 µM (active) and 44.4 µM (active).
In the case of `FC(F)(I)C(F)(F)C(F)(F)C(F)(F)I`, the half-maximal activity concentration (AC50) was 51.1 µM (active) and 47.9 µM (active); the result was inactive.
Take `C=CC(F)(F)C(F)(F)C(F)(F)C(F)(F)C(F)(F)C(F)(F)C(F)(F)C(F)(F)C=C`: the result was inactive.
`O=S(=O)(OCCOC(F)(F)F)C(F)(F)F`: the outcome was inactive.
With `CC(=O)Nc1ccc(N=Nc2cc(C)ccc2O)cc1`, the result was inactive.
